KB-3-1 tox – KB-3-1 parental cell cytotoxicity; KB-3-1 viability, CellTiter-Glo ATP luminescence, 72 h; Potency, µM (titrated, usually from 46.1 µM), usual class: cytotoxic; 400,000 tested, 1.4% active; AID 1347075; further: nearly all actives have a fitted effect of over 60% in size
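Cytotoxicity measured as CellTiter-Glo luminescence after 72 h at 37 C. Compound titrations were pinned onto drug-naive KB-3-1 parental adenocarcinoma cells grown in DMEM with 10% FBS, and normalized data fitted to concentration-response curves.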
HepG2 tox – HepG2 cytotoxicity, counter-screen for TGF-b inhibitors. HepG2 CAGA-GFP viability, ATP luminescence, 18 h. Potency, µM (top dose mostly 46.1 µM), most hits filed as cytotoxic. 410,000 tested, 0.76% active. AID 588856
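CellTiter-Glo luminescence gave cytotoxicity after 18 hours at 37 degrees C. The cells were HepG2 CAGA-GFP in 1% FBS DMEM, stimulated with 500 pg/mL TGF-beta after compound addition. %Activity was normalised to no-cell wells (complete cell-killing) and DMSO (no toxicity), and curves were fitted and classified.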
KB-V1 MDR tox – KB-V1 MDR subline cytotoxicity | KB-V1 MDR cells viability, CellTiter-Glo, 72 h | Potency, µM (top dose mostly 46.1 µM), most hits filed as cytotoxic | 400,000 tested, 3.4% active; further: nearly all actives have a fitted effect of over 60% in size
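qHTS viability screen in drug-selected KB-V1 MDR cells: 72 h compound treatment at 37 degrees C, ATP luminescence end point.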
TGFb inhibitor – blocks TGF-b signaling. 410,000 tested, 1.2% active. Potency, µM (titrated, usually from 46.1 µM), most hits filed as inhibitors. HepG2 CAGA-GFP TGF-b/SMAD3 reporter, GFP fluorescence, 18 h; TGF-beta stimulated, 500 pg/mL final; further: nearly all actives have a fitted effect of over 65% in size
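First, reporter cells (HEPG2 CAGA-GFP) rested 2 h at 37 degrees C. Next, compounds were pinned in and TGF-beta added to 500 pg/mL final. After 18 h, GFP was imaged per cell and summed per well.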
HT1080NT lethal – kills 2HG-producing HT-1080-NT fibrosarcoma cells | HT-1080-NT fibrosarcoma viability, CellTiter-Glo ATP luminescence, 48 h | Potency, µM (titrated, usually from 46.1 µM), actives largely listed as cytotoxic | 360,000 tested, 1.6% active | AID 686970;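 further: NT is the 2HG producing partner of a matched IDH1 knockdown line; nearly all actives have a fitted effect of over 55% in size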
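HT-1080-NT; 750 cells/well; 5% FBS RPMI; 48 h compound, 37 degrees C; CellTiter-Glo luminescence; curve fitting and curve-class assignment.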
HT1080 IDH1KD tx – toxicity to HT-1080 IDH1 knockdown cells (counter line); HT-1080 IDH1 knockdown viability, ATP luminescence, 48 h; Potency, µM (doses to about 46.1 µM), actives largely listed as cytotoxic; 360,000 tested, 2% active; AID 686971
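Viability of IDH1-knockdown HT-1080 fibrosarcoma cells was assessed by CellTiter-Glo after 48 h at 37 °C with titrated compound; concentration-effect curves were classified by fit quality and response size.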
A number is an active result; – = inactive; ? = inconclusive; · = not tested or not shown. An excerpt weighted towards active compounds, which were near 6.6% of everything screened. The call rests on the fitted dose curve; in most records, active means well fitted curve in the direction sought with a large enough effect; inconclusive means small, poorly fitted or top-dose-only effect, or another doubt; inactive means no such curve, though single readings can be large; an effect the other way counts as inactive or inconclusive.

SMILES	KB-3-1 tox	HepG2 tox	KB-V1 MDR tox	TGFb inhibitor	HT1080NT lethal	HT1080 IDH1KD tx
CCC(=NCc1ccc(F)cc1)c1c(O)n(C)c(=O)n(C)c1=O	?	–	15µM	–	–	–
COCCOC(=O)c1c(N)n(Cc2ccco2)c2nc3ccccc3nc12	–	–	–	–	–	–
CC(C)(C)N1CC(C(=O)c2ccccc2)C1c1ccccc1 (stereo unspecified)	–	–	16.4µM	–	–	?
O=C1C(=O)c2ccccc2-c2ccccc21	5.2µM	1.3µM	4.1µM	1.1µM	0.92µM	1.2µM
Cc1ccc2oc(=O)n(CCNC(=O)Nc3ccccc3C)c2c1	–	–	–	–	·	·
CCCCN1CCS(=O)(=O)N(Cc2ccccc2Br)CC(C(=O)OC)C1 (stereo unspecified)	?	–	?	?	–	–
COc1ccc(/C=N\NC(=O)c2cccc(F)c2)cc1COc1ccccc1	–	–	?	?	1.2µM	0.58µM
CSCCC(c1nnnn1-c1c(C)cccc1C)N1CCC2(CC1)C(=O)NCN2c1ccccc1 (stereo unspecified)	?	–	–	11µM	?	?
C[C@H]1CNC(=O)c2c(C(=O)Nc3cccc(Cl)c3)ncn21	–	–	–	–	–	–
Cc1ccc(S(=O)(=O)CC(C)(O)C(=O)Nc2cccc(C(F)(F)F)c2)cc1 (stereo unspecified)	–	–	–	–	–	?
O=[N+]([O-])c1cccc(CN2CC=C(c3ccc(F)cc3)CC2)c1	9.2µM	–	–	–	–	–
CN1CCC(O)(c2cccs2)C(C(=O)c2cccs2)C1 (stereo unspecified)	–	–	–	?	23.1µM	?
O=C1NC(=O)N(CCc2ccc(F)cc2)C(=O)/C1=C\C=C\c1ccccc1	16.4µM	–	14.6µM	–	–	–
COc1ccc(-c2c3c(=O)n(C)c(=O)n(C)c3c3n2-c2ccccc2NC3c2ccccc2OC)cc1 (stereo unspecified)	–	–	?	?	·	·
C/C(=C\c1ccc(N(C)C)cc1)[N+](=O)[O-]	?	10µM	?	?	11µM	6.3µM
CC(Cc1ccccc1Sc1ccccc1)N(C)C (stereo unspecified)	–	–	–	–	–	–
CCSc1nnc(NC(=O)c2cccn(Cc3ccccc3Cl)c2=O)s1	–	–	–	–	·	·
Cc1ccc2c(c1)C1CN(C)CCC1N2C(=O)c1cn(-c2ccccc2)nc1-c1ccccc1 (stereo unspecified)	–	–	–	?	·	21µM
CN(C)c1ccc(/C=C/[N+](=O)[O-])cc1	–	–	–	–	?	23µM
CC1CCN(C(CC(=O)c2ccccc2)C(=O)c2ccccc2)CC1 (stereo unspecified)	–	22µM	–	?	–	?
CN(C(=O)Oc1cccc2cccnc12)c1ccccc1	–	–	?	–	–	–
c1cc2n(c1)-c1c(ccc3c1OCO3)CNC2c1ccc2c(c1)OCO2 (stereo unspecified)	?	–	18.4µM	–	?	?
C=CCN1C(=O)NC(=O)/C(=C/c2ccc(OC)c(COc3ccc(NC(C)=O)cc3)c2)C1=O	?	–	?	–	?	?
O=C1C(=O)c2cccc3cccc1c23	16µM	–	?	?	–	–
CN1/C(=C\C=C2C(=O)NC(=O)NC2=O)C(C)(C)c2ccccc21	5.2µM	–	?	–	?	?
SMILES	KB-3-1 tox	HepG2 tox	KB-V1 MDR tox	TGFb inhibitor	HT1080NT lethal	HT1080 IDH1KD tx
Cc1ccc(C(C)C)c(OCC(=O)N2CCN(CCc3ccncc3)CC2)c1	–	–	–	–	·	·
Cc1ccc(Cn2cccc(C(=O)Nc3cc(C)on3)c2=O)cc1	–	–	–	–	·	·
CCOc1ccccc1CN(CCc1ccc2c(c1)OCO2)Cc1ccc(CC)cc1	–	–	–	–	·	·
Cc1nnc(NC(=O)c2cccn(Cc3ccccc3F)c2=O)s1	–	–	–	–	·	·
Cc1ccc(Cn2cccc(C(=O)Nc3ccc4c(c3)OCO4)c2=O)cc1	–	–	?	–	·	·
Clc1ccc(C(c2ccc(Cl)cc2)n2cc[n+](CC(OCc3ccc(Cl)cc3Cl)c3ccc(Cl)cc3Cl)c2)cc1 (stereo unspecified)	?	12.6µM	?	17.8µM	5.17µM	5.8µM
ClCCN(CCCl)c1ccc(/C=C/c2sc3ccccc3[n+]2CCCCI)cc1	?	–	–	?	·	·
O=S1(=O)N(Cc2ccccc2)CCCN1Cc1cccc(Cl)c1	–	–	–	–	·	·
Cc1cc(C)n(-c2nc(SCCN(C)C)c3c4c(sc3n2)CCCC4)n1	–	–	–	?	7.94µM	?
CCC(=NCCC(c1ccccc1)c1ccccc1)c1c(O)n(C)c(=O)n(C)c1=O	?	–	?	–	–	–
O=[N+]([O-])c1ccccc1CN1CC=C(c2ccc(F)cc2)CC1	–	–	–	?	–	–

Screening data from PubChem BioAssay.
